The target in test [1] is Lysosomal acid glucosylceramidase (Homo sapiens) (UniProt P04062). Description: Glucocerebrosidase-p2 (AID 348; in the data active = potency below about 10 µM; note: potency is the fitted concentration of half-maximal effect). The following applies: purified GBA, blue fluorogenic substrate, 40 min. The procedure, abridged:
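Compounds titrated from 0.6 nM upwards against 0.2 nM enzyme in pH 5.9 citric acid/KH2PO4, taurocholate, tween-20; blue fluorogenic substrate 80 uM, 40 min room temperature, stopped and read Ex 365/Em 440 for AC50.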

The nature of test [2]: AP1 Signaling Pathway (AID 357; active = well fitted curve in either direction with a large enough effect, not every such curve was filed as active; note: % is set by controls: 0 for no effect and ±100 for the full control effect). The note with it: ME-180 AP-1-bla reporter, EGF-induced, beta-lactamase ratio, 5 h; at 7.69 µM (top of the series) unless noted. The procedure, abridged: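 ME-180 cells with beta-lactamase reporter under AP-1 response element, stimulated with EC50 EGF; compounds tested in titration series, 5 h at 37 °C. CCF4 substrate added 2.5 h at room temperature; 460/530 nm emission ratio gave %activity and AC50.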

Test [3] concerns the target Cytochrome P450 1A2 (Homo sapiens) (UniProt P05177). Put plainly: p450-cyp1a2 (AID 410; calls by dose curve; note: potency is the fitted concentration of half-maximal effect). The following applies: recombinant CYP1A2, luciferin-ME demethylation, luminescence; series mostly up to 57 µM. In a few lines: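 20nM CYP1A2 with 100uM Luciferin-ME (at Km) in 100mM KPO4; compound preincubated 10 min, NADPH regeneration added, 60 min at room temperature. Luciferin quantified by luminescence after detection reagent; normalized to 57 uM furafylline.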

Test [4] in a line: NFAT Signaling Pathway (AID 444; active = well fitted curve in either direction with a large enough effect, not every such curve was filed as active;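 note: carbachol stimulus at about its EC50 of 1 µM final; % is set by controls: 0 for no effect and ±100 for the full control effect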). The following applies: Jurkat NFAT-bla M1, carbachol, beta-lactamase ratio, 5 h; at 7.69 µM (top of the series) unless noted. The procedure, abridged:
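Jurkat cells with NFAT-driven β-lactamase reporter and co-expressed M1 receptor, stimulated with carbachol (final 1 uM, ~EC50), compound titration, 5 h at 37 °C. CCF4 loaded 1 h at RT; 460/530 nm ratio gave %activity and AC50.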

Test [5] in a line: Stat Signaling Pathway (AID 446; active = well fitted curve in either direction with a large enough effect, not every such curve was filed as active;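 note: ME-180 cervical cancer cells given 40 pM IL-6 alongside compound; SIE-controlled beta-lactamase reporter measured as 460/530 nm FRET emission ratio; % is set by controls: 0 for no effect and ±100 for the full control effect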). The note with it: ME-180 SIE beta-lactamase reporter, IL-6 stimulated, 5 h; at 7.69 µM (top of the series) unless noted. In a few lines: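 IL-6/STAT signaling read in ME-180 cells via an SIE beta-lactamase reporter. Stimulus was 40 pM IL-6 (its AC50) for 5 hrs, so both activation and inhibition register.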
In test [6] the target is Glucocorticoid receptor (Homo sapiens) (UniProt P04150). Description: GR-GFP Redistribution (AID 450;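 active = compounds whose dose series gives a full or clear partial fitted curve of increased nuclear translocation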; note: potency is the fitted concentration of half-maximal effect). The following applies: U2OS GR-GFP nuclear translocation, laser cytometry, 2 h.
Test [7] shares this target. Description: GR-EFC Redistribution (AID 451; calls by dose curve; note: potency is the fitted concentration of half-maximal effect). The note with it: CHO-K1 GR-EFC translocation, beta-gal luminescence, 2 h. The procedure, abridged:
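CHO-K1 cells expressing nuclear EA and GR-ED fragments of b-gal; compounds titrated up to 46 uM final, 2 h at 37 C. GR nuclear translocation read as complemented b-gal luminescence after 1 h RT detection.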

Test [8] has as its target Mitogen-activated protein kinase 10 (Mus musculus) (UniProt Q61831). Put plainly: JNK3 AlphaScreen Assay (AID 530; active = well fitted curve in either direction with a large enough effect, not every such curve was filed as active;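 note: kinase came from lysate of stimulated human HepG2 cells; signal reports phosphorylation of biotinylated GST-cJun 1-79 at Ser73 with 10 µM ATP; % is set by controls: 0 for no effect and ±100 for the full control effect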). The following applies: JNK3 lysate, c-Jun phosphorylation; series mostly up to 57.1 µM. The procedure, abridged:
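Pre-activated (IL-1β/TNFα) JNK3 in HepG2 lysates phosphorylates biotin-GST-cJun(1-79), 10 uM ATP; anti-phospho-cJun(Ser73) AlphaScreen read at room temperature, pH 7.6 Tris buffer. Compounds pre-incubated 15 min as titrations.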
In general terms: Alpha assays give light when donor and acceptor beads are brought close together.

Test [9] addresses 3',5'-cyclic-AMP phosphodiesterase 4B (Homo sapiens) (UniProt Q07343). Description: qHTS Assay for Inhibitors of PDE-IV (AID 607; active = well fitted activation curve with a large enough effect in the main read-out, with a control signal flat, not every such curve was filed as active; note: % of control where 0% means no effect). The following applies: HEK293 ACTOne CNG channel cells, membrane potential fluorescence; series mostly up to 22.9 µM. In a few lines:
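Live HEK293 cells with a modified cyclic nucleotide-gated (CNG) channel report intracellular cAMP via membrane-potential dye fluorescence (ex 535/em 590 nm). Endogenous PDE-IV was targeted. Compounds were tested at up to 22.9 uM final; RO 20-1724 100 uM served as control.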
(In general: qHTS replaces the single test concentration by a dilution series.)

The target of test [10] is Cytochrome P450 3A4 (Homo sapiens) (UniProt P08684). Put plainly: qHTS Assay for Activators of Cytochrome P450 3A4 (AID 885). Note: nearly all actives have a fitted effect of over 65% in size. The following applies: recombinant CYP3A4, Luciferin-PPXE luminescence, 60 min; series mostly up to 57.1 µM. In a few lines: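 Quantitative HTS format: compounds preincubated with 20nM human CYP3A4 and Luciferin-PPXE substrate at KM, reaction started by NADPH regeneration, stopped after 60 min, luciferase luminescence read 20 min later.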

For test [11], the target named is Cytochrome P450 2C19 (Homo sapiens) (UniProt P33261). Description: qHTS Assay for Inhibitors and Substrates of Cytochrome P450 2C19 (AID 899). Note: potency is the fitted concentration of half-maximal effect; nearly all actives have a fitted effect of over 60% in size. The note with it: recombinant CYP2C19, luciferin-H EGE luminescence; series mostly up to 57.1 µM. In a few lines:
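5 nM human CYP2C19 with 10uM Luciferin-H EGE (at KM) in 50mM KPO4, compound preincubated 10 min at 37C, then NADPH regeneration for 60 min at 37C. Luciferin read by luminescence after detection reagent; normalized to 57uM ketoconazole as full inhibition.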

A short description of test [12]: qHTS Assay for Identification of Small Molecule Agonists for Hypoxia Response Element Signaling Pathway (AID 914; active = well fitted activation curve with a large enough effect in the signal ratio, with a control signal flat, not every such curve was filed as active; the % refers to the signal ratio; note: % of control where 0% means no effect). The note with it: ME-180 (cervical carcinoma) HRE-bla reporter, beta-lactamase ratio, CoCl2, 17 h; activation: active compounds read high. The procedure, abridged:
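AC50 values come from titration-series %Activity, taken as the 460/530nm ratio of CCF4 fluorescence (excitation 405nm). CellSensor HRE-bla ME-180 cells were treated 17 hours at 37 C with compound plus an EC50 level of CoCl2.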

The target in test [13] is Dual specificity protein kinase CLK4 (Homo sapiens) (UniProt Q9HAZ1). Description: qHTS Assay for Inhibitors of CDC-like Kinase 4 (ADP-FP Assay) (AID 1795). Note: nearly all actives have a fitted effect of over 60% in size. Note: potency is the fitted concentration of half-maximal effect. The following applies: Transcreener ADP fluorescence polarization; series mostly up to 50 µM. In a few lines: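 Inhibition of ADP formation by 6.25 nM Clk4 is measured using 1 uM ATP and 100 uM RS repeat peptide over one hour. Produced ADP displaces a fluorescent tracer from antibody, lowering polarization.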

A short description of test [14]: Primary qHTS for small molecule stabilizers of the endoplasmic reticulum resident proteome: Secreted ER Calcium Modulated Protein (SERCaMP) assay (AID 1508630). Note: % is set by controls: 0 for no effect and ±100 for the full control effect. The following applies: SH-SY5Y GLuc-SERCaMP (Gaussia luciferase released on ER calcium loss) secretion, thapsigargin, luminescence; series mostly up to 38.4 µM. The procedure, abridged: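 GLuc-SERCaMP-expressing SH-SY5Y cells, pretreated 16 h with compound, are challenged with thapsigargin to empty ER calcium stores; after 4 h, coelenterazine is added directly to the medium and luminescence is imaged.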

Test [15] has as its target Cytochrome P450 2D6 (Homo sapiens) (UniProt P10635). Put plainly: qHTS Assay for Inhibitors and Substrates of Cytochrome P450 2D6 (AID 891). Note: potency is the fitted concentration of half-maximal effect; nearly all actives have a fitted effect of over 60% in size. The following applies: recombinant CYP2D6, luciferin-ME EGE luminescence; series mostly up to 57.1 µM. In a few lines:
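Human CYP2D6 (5 nM) with 30 uM Luciferin-ME EGE (at Km) in 100 mM KPO4, compound preincubated 10 min, then NADPH regeneration system for 60 min at room temperature. Luciferin read by luminescence; normalized to 1.43 uM quinidine.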

The target in test [16] is Ubiquitin carboxyl-terminal hydrolase 1 (Homo sapiens) (UniProt O94782). Put plainly: Inhibitors of USP1/UAF1: Pilot qHTS (AID 504865).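 Note: rhodamine fluorescence freed from ubiquitin-rhodamine substrate followed over time; top concentration of the series differs between compounds; % is set by controls: 0 for no effect and ±100 for the full control effect; nearly all actives have a fitted effect of over 35% in size.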 The following applies: purified USP1/UAF1, Ub-rhodamine cleavage fluorescence; series mostly up to 54.9 µM. The procedure, abridged: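 Kinetic fluorescence assay: 1nM USP1/UAF1, 15 min compound preincubation, then 150nM Ub-Rho; 480/540 nm.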

In test [17] the target is Cytochrome P450 3A4 (Homo sapiens) (UniProt P08684). Description: qHTS Assay for Inhibitors and Substrates of Cytochrome P450 3A4 (AID 884). Note: potency is the fitted concentration of half-maximal effect; nearly all actives have a fitted effect of over 50% in size. The note with it: recombinant CYP3A4, Luciferin-PPXE luminescence; series mostly up to 57.1 µM. In a few lines: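 20 nM human CYP3A4 with 25 uM Luciferin-PPXE (at KM) in 200 mM KPO4, preincubated 10 min with compound; NADPH regeneration started a 60 min RT reaction. Luciferin detected by luminescence, normalized to 57 uM ketoconazole as full inhibition.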

Values without a mark were called inactive. Records with an inconclusive call do not appear. Activity calls are given as the source filed them. Unless noted, calls come from the whole dose curve; as a rule, active = well fitted curve in the direction sought with a large enough effect; inconclusive = small, poorly fitted or top-dose-only effect, or another doubt; inactive = no such curve, though single readings can be large; an effect the other way counts as inactive or inconclusive.

Chain of Glucocorticoid receptor (Homo sapiens) (P04150 whole entry, looked up): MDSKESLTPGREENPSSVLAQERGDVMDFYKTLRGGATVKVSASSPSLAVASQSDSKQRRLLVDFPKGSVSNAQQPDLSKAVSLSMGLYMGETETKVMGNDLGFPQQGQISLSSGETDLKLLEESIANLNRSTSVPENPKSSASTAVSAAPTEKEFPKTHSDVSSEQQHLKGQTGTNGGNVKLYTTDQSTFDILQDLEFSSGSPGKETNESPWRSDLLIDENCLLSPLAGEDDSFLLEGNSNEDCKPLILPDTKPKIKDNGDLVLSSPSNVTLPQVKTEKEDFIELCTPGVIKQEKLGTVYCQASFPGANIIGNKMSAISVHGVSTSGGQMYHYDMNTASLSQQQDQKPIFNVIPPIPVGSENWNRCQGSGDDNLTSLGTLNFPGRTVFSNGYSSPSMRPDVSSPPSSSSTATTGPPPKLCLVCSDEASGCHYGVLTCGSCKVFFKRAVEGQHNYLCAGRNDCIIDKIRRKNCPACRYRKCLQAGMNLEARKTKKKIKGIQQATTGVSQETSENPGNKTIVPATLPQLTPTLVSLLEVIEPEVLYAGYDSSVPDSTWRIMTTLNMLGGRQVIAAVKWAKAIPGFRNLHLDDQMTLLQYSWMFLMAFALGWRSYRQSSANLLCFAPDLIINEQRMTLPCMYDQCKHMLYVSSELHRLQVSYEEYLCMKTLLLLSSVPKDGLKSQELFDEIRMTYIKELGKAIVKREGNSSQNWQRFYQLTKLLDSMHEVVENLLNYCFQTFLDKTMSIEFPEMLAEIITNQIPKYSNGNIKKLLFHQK
Chain of 3',5'-cyclic-AMP phosphodiesterase 4B (Homo sapiens) (Q07343 whole entry, looked up): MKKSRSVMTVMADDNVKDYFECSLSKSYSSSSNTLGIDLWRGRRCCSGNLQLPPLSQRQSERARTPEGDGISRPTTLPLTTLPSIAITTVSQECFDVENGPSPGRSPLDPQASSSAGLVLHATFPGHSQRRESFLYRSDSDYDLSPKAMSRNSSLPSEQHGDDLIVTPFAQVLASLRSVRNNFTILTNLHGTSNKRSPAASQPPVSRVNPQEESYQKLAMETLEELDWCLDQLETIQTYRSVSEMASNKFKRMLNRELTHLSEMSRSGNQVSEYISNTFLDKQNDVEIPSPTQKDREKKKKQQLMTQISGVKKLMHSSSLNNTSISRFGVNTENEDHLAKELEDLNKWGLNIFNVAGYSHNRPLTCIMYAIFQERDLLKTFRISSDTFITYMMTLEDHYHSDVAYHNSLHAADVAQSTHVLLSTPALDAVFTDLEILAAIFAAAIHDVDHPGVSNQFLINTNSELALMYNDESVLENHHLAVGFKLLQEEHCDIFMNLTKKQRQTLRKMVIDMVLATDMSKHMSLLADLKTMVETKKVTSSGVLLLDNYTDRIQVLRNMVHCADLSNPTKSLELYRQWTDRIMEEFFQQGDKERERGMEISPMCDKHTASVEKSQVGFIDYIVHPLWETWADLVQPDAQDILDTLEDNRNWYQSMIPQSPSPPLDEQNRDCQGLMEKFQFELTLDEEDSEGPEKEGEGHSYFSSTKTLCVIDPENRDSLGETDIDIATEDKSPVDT
Chain of Cytochrome P450 2D6 (Homo sapiens) (P10635 whole entry, looked up): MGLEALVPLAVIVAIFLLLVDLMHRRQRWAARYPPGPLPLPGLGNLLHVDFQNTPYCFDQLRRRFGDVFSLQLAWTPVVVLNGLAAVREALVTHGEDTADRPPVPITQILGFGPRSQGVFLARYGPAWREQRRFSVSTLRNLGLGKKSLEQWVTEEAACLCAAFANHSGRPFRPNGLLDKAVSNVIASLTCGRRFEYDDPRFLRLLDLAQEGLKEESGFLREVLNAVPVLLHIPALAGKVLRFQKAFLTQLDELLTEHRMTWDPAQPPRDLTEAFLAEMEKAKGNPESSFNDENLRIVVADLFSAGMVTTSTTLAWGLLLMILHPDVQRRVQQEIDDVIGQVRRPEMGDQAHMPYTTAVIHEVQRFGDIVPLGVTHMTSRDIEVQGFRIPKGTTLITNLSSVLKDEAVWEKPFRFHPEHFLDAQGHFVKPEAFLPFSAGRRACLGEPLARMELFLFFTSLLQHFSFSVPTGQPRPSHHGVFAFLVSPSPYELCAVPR
Chain of Cytochrome P450 1A2 (Homo sapiens) (P05177 whole entry, looked up): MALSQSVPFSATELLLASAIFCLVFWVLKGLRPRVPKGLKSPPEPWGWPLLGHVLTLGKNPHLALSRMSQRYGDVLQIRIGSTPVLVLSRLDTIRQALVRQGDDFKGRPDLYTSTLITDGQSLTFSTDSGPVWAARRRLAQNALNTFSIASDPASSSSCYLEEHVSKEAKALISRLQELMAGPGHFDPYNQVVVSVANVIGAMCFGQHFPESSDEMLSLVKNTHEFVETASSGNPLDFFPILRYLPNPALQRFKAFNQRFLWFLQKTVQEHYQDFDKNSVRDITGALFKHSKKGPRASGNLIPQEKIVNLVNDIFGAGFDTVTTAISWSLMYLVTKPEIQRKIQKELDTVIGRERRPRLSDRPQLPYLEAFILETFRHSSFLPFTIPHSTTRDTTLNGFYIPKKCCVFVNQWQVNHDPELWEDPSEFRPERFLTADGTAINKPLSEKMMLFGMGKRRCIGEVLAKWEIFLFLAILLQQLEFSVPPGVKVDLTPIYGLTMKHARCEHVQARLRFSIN
Chain of Lysosomal acid glucosylceramidase (Homo sapiens) (P04062 whole entry, looked up): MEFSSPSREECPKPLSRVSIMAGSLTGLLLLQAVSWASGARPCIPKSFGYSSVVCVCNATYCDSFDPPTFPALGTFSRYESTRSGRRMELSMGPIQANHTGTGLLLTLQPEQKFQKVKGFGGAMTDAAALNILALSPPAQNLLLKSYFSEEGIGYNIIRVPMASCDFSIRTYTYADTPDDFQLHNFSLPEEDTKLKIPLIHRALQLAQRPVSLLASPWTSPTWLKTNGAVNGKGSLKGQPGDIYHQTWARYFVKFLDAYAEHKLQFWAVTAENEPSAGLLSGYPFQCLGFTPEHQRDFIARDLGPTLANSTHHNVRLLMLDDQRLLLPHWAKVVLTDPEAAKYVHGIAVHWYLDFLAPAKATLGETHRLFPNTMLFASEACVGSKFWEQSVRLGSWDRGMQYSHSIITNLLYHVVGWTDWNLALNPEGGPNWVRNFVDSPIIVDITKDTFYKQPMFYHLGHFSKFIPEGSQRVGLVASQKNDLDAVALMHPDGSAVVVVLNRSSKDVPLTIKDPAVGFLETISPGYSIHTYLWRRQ
Chain of Cytochrome P450 3A4 (Homo sapiens) (P08684 whole entry, looked up): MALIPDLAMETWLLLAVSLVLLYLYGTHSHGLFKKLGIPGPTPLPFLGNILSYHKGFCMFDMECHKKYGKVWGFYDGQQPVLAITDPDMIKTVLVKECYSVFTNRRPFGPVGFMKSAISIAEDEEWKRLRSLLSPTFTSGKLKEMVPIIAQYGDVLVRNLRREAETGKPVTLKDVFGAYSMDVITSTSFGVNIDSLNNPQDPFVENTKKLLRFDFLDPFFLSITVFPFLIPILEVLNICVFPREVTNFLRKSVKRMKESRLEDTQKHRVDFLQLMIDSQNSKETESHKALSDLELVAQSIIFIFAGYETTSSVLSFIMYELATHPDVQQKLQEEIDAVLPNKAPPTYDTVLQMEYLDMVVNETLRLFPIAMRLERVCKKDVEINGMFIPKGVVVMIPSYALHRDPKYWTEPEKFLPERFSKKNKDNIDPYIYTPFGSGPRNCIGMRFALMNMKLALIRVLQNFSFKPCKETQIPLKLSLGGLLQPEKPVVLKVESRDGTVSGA
Chain of Ubiquitin carboxyl-terminal hydrolase 1 (Homo sapiens) (O94782 whole entry, looked up): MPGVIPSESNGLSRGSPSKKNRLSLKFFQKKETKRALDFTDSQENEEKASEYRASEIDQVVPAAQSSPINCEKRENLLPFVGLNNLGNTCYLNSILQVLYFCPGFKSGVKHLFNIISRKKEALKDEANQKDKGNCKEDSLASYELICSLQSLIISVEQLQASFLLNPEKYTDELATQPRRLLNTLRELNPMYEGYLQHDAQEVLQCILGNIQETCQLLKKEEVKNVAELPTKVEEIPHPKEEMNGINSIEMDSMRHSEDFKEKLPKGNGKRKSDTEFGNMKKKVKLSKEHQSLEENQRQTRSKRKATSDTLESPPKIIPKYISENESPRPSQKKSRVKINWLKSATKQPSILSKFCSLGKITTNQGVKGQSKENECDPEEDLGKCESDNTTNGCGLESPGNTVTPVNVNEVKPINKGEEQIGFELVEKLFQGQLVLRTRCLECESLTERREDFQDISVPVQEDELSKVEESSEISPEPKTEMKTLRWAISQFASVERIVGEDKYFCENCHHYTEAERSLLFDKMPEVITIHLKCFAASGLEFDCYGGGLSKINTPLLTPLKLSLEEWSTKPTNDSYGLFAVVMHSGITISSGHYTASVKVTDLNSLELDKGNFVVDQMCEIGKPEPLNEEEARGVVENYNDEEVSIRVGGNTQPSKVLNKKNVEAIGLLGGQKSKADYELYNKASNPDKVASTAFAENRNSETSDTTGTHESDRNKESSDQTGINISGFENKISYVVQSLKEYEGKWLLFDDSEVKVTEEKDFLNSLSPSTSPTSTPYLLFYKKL
Chain of Dual specificity protein kinase CLK4 (Homo sapiens) (Q9HAZ1 whole entry, looked up): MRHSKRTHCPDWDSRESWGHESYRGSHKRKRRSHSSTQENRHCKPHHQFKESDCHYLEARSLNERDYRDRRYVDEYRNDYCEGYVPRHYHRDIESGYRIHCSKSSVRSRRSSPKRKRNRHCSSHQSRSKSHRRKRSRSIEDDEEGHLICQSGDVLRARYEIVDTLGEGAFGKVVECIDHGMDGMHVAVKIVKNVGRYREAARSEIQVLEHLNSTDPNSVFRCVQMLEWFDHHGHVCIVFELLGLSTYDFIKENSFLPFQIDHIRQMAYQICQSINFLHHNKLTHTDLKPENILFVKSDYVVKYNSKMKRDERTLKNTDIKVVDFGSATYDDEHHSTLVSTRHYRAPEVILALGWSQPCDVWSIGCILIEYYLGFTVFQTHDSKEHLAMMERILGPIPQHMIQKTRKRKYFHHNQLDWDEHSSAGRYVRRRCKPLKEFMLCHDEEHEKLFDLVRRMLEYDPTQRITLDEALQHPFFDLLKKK

With `Cc1noc(C)c1-c1nccc(Nc2ccc(F)cc2)n1`, the Potency in [1] is over 11.4 µM; in test [3] it was 0.398 µM (active); in [6], over 46 µM; in test [7], over 46 µM; in [11], 3.98 µM (active). In addition, the activity change, negative = inhibition in test [2] is -22.4%; in test [4], -10.5%. For the same molecule, the activity, negative = inhibition in [5] is 1.44%. Further, the Potency entry in test [8], in test [9], in test [10] and in test [13] was “inactive” throughout. Moreover, the activation in test [12] is 21.5%. Also, the outcome in test [14] was inactive.

Take `CCNc1ncc2nc(-c3cccc(C#N)c3)c(=O)n(CCC#N)c2n1`: the Potency is over 11.4 µM in [1]; 0.631 µM (active) in test [3]; over 9.22 µM in test [6]; over 46 µM in test [7]; 0.0316 µM (active) in test [15]. Further, the activity change, negative = inhibition in test [2] was 12.8%; in test [4], -1.23%. For the same molecule, the activity, negative = inhibition in test [5] was 14.1%. For the same molecule, the Potency entry in test [8], in test [10], in [13] and in test [16] was “inactive” throughout. Besides, the outcome in [14] was inactive.

As for `COCCn1c(=O)cnc2cnc(N(C)C)nc21`, the Potency was over 11.4 µM in [1], over 9.22 µM in [6] and over 46 µM in test [7]. In addition, the activity change, negative = inhibition is 8.38% in test [2] and 7.07% in test [4]. For the same molecule, the activity, negative = inhibition in [5] was -2.06%. In addition, the Potency result in [8], in test [9], in test [13] and in [16] was “inactive” throughout. Moreover, the outcome in test [14] was inactive.

As to `c1csc(CNc2nc(-c3ccoc3)nc3ccccc23)c1`, the Potency in test [1] is over 11.4 µM; in test [3] it was 0.316 µM (active); in [7], over 46 µM; in [17], 7.94 µM (active); in test [15], 3.98 µM (active); in [13] it was 11.2 µM (active). The values for the activity change, negative = inhibition in test [2] and in test [4] were -9.82% and -8.44%, respectively. The activity, negative = inhibition in test [5] is -7.57%. The Potency entry in [8] and in test [10] was “inactive” in each case. Moreover, the result in [14] was inactive.

Turning to `c1cncc(CNc2ccnc(-c3cccnc3)n2)c1`, the Potency in [1] was over 11.4 µM; in test [6], over 46 µM; in [7], over 46 µM. Moreover, the activity change, negative = inhibition in test [2] is 8.01%; in test [4], 10.2%. In addition, the activity, negative = inhibition in [5] was 8.94%. Also, the Potency entry in test [8], in [9], in test [13] and in test [16] was “inactive” in each case. Also, the outcome in test [14] was inactive.

In the case of `CN(Cc1ccco1)c1ncncc1-c1ccc2c(c1)OCO2`, the Potency in test [1] is over 11.4 µM; in test [3], 0.2 µM (active); in test [6], over 46 µM; in test [7] it was over 46 µM; in test [17], 1.26 µM (active); in [15] it was 1.26 µM (active). The Potency in [11] was 0.126 µM (active). In test [2], the activity change, negative = inhibition was 1.93%. Further, the activity, negative = inhibition in [5] was -2.55%. Besides, the Potency entry in [8], in test [10], in test [13] and in test [16] was “inactive” throughout. Further, in [12], the activation was 4.7%. The outcome in [14] was inactive.

Turning to `CCNc1ncc2nc(-c3cccs3)c(=O)n(C[C@H]3CCCO3)c2n1`, the Potency is over 11.4 µM in test [1], 2.51 µM (active) in test [3] and over 9.22 µM in [6]. The results for the activity change, negative = inhibition in test [2] and in [4] were 9.48% and 18.7%, respectively. The Potency entry in test [8], in test [10], in test [13] and in [16] was “inactive” throughout. Besides, the outcome in test [14] was inactive.
